Screening data deposited in PubChem BioAssay by several laboratories.
The list is not random: actives were taken first. Their share in the collection is about 4.2%.
CCHF vOTU inh = CCHFV vOTU protease inhibitors, primary screen, biochemical, Pep-AMC substrate, fluorescence; AID 651958, 2012; Crimean-Congo hemorrhagic fever virus L polyprotein viral ovarian tumor (vOTU) protease …; 0.55% of 370,000 active; inhibition, % at 11.5 µM; note: 0% = vehicle wells with enzyme and 100% = no enzyme wells
RecA splice inh = Mtb RecA intein splicing inhibitors, primary screen, biochemical, fluorescence, HTS | Protein RecA (Mycobacterium tuberculosis (strain ATCC 25618 / H37Rv)), P9WHJ3 | inhibition, % (test concentration not listed) | AID 2221, 2009 | 0.75% of 290,000 active | cell-free RecA intein splicing; in the data active = inhibition above about 30%;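 note: 0% = vehicle wells and 100% = reference inhibitor control wells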
Target sequence (P9WHJ3 whole entry, looked up, canonical isoform): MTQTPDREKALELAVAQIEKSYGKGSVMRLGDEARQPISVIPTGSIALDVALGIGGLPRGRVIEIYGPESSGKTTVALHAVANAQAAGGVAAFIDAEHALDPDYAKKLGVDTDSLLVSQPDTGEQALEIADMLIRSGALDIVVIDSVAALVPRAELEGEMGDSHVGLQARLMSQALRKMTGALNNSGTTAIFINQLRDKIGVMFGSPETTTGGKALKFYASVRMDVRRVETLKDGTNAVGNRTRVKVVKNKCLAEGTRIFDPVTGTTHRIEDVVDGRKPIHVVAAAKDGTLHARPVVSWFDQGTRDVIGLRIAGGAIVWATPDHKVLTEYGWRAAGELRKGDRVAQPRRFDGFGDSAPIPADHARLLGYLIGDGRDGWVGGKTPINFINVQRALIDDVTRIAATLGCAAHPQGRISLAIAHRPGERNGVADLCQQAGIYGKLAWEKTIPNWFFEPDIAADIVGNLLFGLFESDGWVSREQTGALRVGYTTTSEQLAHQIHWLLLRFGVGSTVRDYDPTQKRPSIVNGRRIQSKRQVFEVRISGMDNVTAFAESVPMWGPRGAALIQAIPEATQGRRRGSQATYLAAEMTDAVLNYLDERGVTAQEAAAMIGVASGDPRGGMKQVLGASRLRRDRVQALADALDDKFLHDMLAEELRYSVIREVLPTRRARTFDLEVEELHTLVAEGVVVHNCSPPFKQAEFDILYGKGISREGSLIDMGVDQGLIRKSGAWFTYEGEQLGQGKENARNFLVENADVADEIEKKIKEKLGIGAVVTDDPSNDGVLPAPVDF
GDH-TPI inh = GDH-TPI coupling enzyme inhibitors, primary screen, artefact control for M. tuberculosis FBA inhibitor project, biochemical, absorbance, full deck | GDH-TPI coupled enzyme counterscreen, NADH absorbance | inhibition, % at 4.8 µM | AID 588335, 2011 | 1.2% of 360,000 active;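 note: 0% = DMSO wells and 100% = wells lacking the enzyme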
Mtb FBA inh = Mtb FBA enzyme inhibitors, primary screen, biochemical, fluorescence, strain H37Rv | Fructose-bisphosphate aldolase (Mycobacterium tuberculosis (strain ATCC 25618 / H37Rv)), … | purified M. tuberculosis FBA, fluorescence read-out | inhibition, % at 1 µM | 2.3% of 360,000 active | AID 588726, 2011; in the data active = inhibition above about 27%;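 note: 0% = vehicle and 100% = reference inhibitor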
* = called active by the depositor; x = no result given; + = active, no number. Cut-off read from the data, not from the text of the source, unless noted: active = inhibition above about 30%; inactive = the rest.

SMILES	CCHF vOTU inh	RecA splice inh	GDH-TPI inh	Mtb FBA inh
COc1cccc(-n2c([S-])c(C(=O)Nc3ccc(S(=O)(=O)N4CCOCC4)cc3)[n+]3cc(C(N)=O)ccc23)c1	-7	0	31*	-3
COC(=O)c1cc2c(c3c4cc(OC)ccc4n(S(=O)(=O)c4ccc(F)cc4)c13)C(=O)N(CC(C)C)C2	2	x	x	x
O=C1c2ccccc2NC(c2ccc(O)cc2)N1/N=C/c1ccc(O)cc1 (centres undefined)	-10	-4	32*	3
CCCCCCCCOc1ccc(C2OC34CCCCC3C(C#N)(C#N)C2(C#N)C(=N)O4)cc1 (centres undefined)	x	-414	-2	50*
CN(C)c1ccc(C(=O)c2ccccc2)cc1	8	5	31*	-4
COc1cc(C(=O)COC(=O)c2ccncc2)cc(OC)c1OC	-11	x	16	5
CCCCCNc1nc2ccccc2nc1NS(=O)(=O)c1cccs1	11	-4	31*	2
CN(C)c1ccc(C=NCCC2(O)CCOC(C)(C)C2)cc1 (centres undefined)	1	-2	40*	2
c1ccc(N2CCN(c3cnccn3)CC2)nc1	2	1	11	4
O=C(N/N=C/c1ccc(O)cc1O)/C(=C/c1ccccc1)CCO	5	-17	41*	0
CCOC(=O)c1csc(NC(=O)C2CCCN(S(=O)(=O)c3cc(OC)ccc3OC)C2)n1 (centres undefined)	-3	x	x	x
COc1ccc(N2CC(C(=O)N3CCN(c4ccccc4F)CC3)CC2=O)cc1 (centres undefined)	-2	-2	3	1
O=C(c1ccc(-c2cccc(C(F)(F)F)c2)o1)N1CCCC(C(F)(F)F)C1 (centres undefined)	17	7	-11	-1
Nn1c(SCc2ccc([N+](=O)[O-])cc2)nnc1-c1n[nH]c2c1CCC2	0	x	x	x
CC(C)(c1ccc(O)cc1)c1ccc(O)cc1	-6	3	6	-2
CC1CCCN(Cc2cnc(Cl)s2)C1 (centres undefined)	1	0	6	-1
Cc1cc(OCC(=O)NCc2ccc(S(N)(=O)=O)cc2)c2c3c(c(=O)oc2c1)CCC3	0	1	24	40*
Cc1cc(C)cc(C(=O)OCCN(C)C2CN(Cc3cn(Cc4ccccc4C(F)(F)F)nn3)S(=O)(=O)C2)c1 (centres undefined)	11	x	x	x
C=C(C)CSc1nc2nc(C)c(Br)cc2[nH]1	-2	3	36*	2
CCn1c2ccccc2c2cc(C#N)c(N)nc21	-74	0	18	106*
COc1ccc(OC)c(C2C(C(C)=O)=C(O)C(=O)N2c2ccc(F)cc2)c1 (centres undefined)	4	2	37*	-2
CN(C)CCCNc1oc(-c2ccc(Cl)cc2)nc1C#N	-63	2	17	173*
CCOC(=O)N1CCN(S(=O)(=O)c2c[nH]c(C(=O)OC)c2)CC1	14	-3	-5	1
COC(=O)C1=C(C)NC(C)=C(C(=O)OC)C1c1cn(-c2ccccc2)nc1-c1ccco1	10	0	34*	22
COc1cc2c(cc1NC(=S)Nc1cccc(C(F)(F)F)c1)oc1ccccc12	-20	1	11	64*
SMILES	CCHF vOTU inh	RecA splice inh	GDH-TPI inh	Mtb FBA inh
COC(=O)c1sc2nc(-c3ccco3)ccc2c1N	11	-6	18	2
CCOC(=O)c1cc2c(=O)n3cccc(C)c3nc2n(CCOC)c1=NC(C)=O	-194	x	1	+
COCC(=O)N1C[C@@H](C)[C@@H](OC)CN(C)C(=O)c2ccc(NC(=O)c3cnccn3)cc2OC[C@H]1C	19	x	x	x
CNc1nc(N)c([N+](=O)[O-])c(NCC2CCCO2)n1 (centres undefined)	-5	-8	34*	-3
O=C(Nc1cccc(-c2nc3cccnc3s2)c1)c1ccco1	-20	0	6	1
CCOc1ccccc1NC(=O)c1nc(S(=O)(=O)Cc2cccc(C)c2)ncc1Cl	8	8	13	3
COc1cc(C(=O)N/N=C/c2cc([N+](=O)[O-])cs2)cc(OC)c1OC	-1	-8	36*	-4
N=C1c2c(cc(=O)n3c2[nH]c2ccccc23)CN1CCN1CCOCC1	-254	-27	12	+
CCOC(=O)c1ccc(-c2ccc(/C=N/NC(=O)CN(c3ccccc3Br)S(C)(=O)=O)o2)cc1	-3	-2	32*	6
O=C(NCCc1ccccc1)c1cc2sccc2n1Cc1ccccc1	20	1	4	156*
Cc1ccc(S(=O)(=O)N2CCC(=O)c3ccccc32)cc1	-20	x	8	7
Clc1ccc(C2=NN(c3ccccc3)C(c3ccco3)C2)cc1 (centres undefined)	-25	-1	9	161*
O=C(O)COc1ccc(/C=N/n2c(COc3ccccc3)nc3ccccc3c2=O)cc1	3	-5	-1	-2
Cc1cccn2c(=O)c(C=Nc3ccccc3)c(NCc3ccco3)nc12	x	-6	22	39*
COCCn1nnnc1CN1CCN(c2cccc(C(F)(F)F)c2)CC1	4	4	-5	191*
COc1ccc2c(Cn3cnc4cc([N+](=O)[O-])ccc4c3=O)cc(=O)oc2c1	x	-1	31*	5
COc1cc(-c2cc(NC(C)=O)c3ncc(-c4cc(OC)c(OC)c(OC)c4)n3c2)cc(OC)c1OC	14	x	14	7
CCCCC(=O)Nc1ccc2oc(-c3ccncc3)nc2c1	-9	-2	13	14
CCn1c(SCC(=O)Nc2oc(-c3ccccc3)c(-c3ccccc3)c2C#N)nnc1-c1ccncc1	-4	5	32*	0
CC(=NNc1nc2ccccc2s1)c1ccncn1	16	x	34*	-4
CCc1nnc(NC(=O)CN2CCN(Cc3ccccc3Cl)CC2)s1	-8	1	10	1
CC(NC(=O)CN(c1cccc(C(F)(F)F)c1)S(C)(=O)=O)c1ccccc1 (centres undefined)	4	1	-5	0
CCc1nn(CC(=O)NCCN2CCN(C)CC2)c(=O)c2cc3c(OC)cccc3n12	-148	3	11	+
O=C(N/C(=C\c1ccc(Br)cc1)c1nc2ccccc2[nH]1)c1ccco1	24	1	47*	2
Cc1ccc(/C=N/Nc2nc3ccccc3s2)o1	11	-2	56*	-4
SMILES	CCHF vOTU inh	RecA splice inh	GDH-TPI inh	Mtb FBA inh
CS(=O)(=O)N(CC(=O)NCCSCc1cccc(Cl)c1)c1ccccc1F	13	-1	6	0
NNC(=O)/C(=C\c1ccco1)NC(=O)c1ccco1	3	-1	35*	-1
CC(=O)N1CCN(CCN=Cc2c(O)n(-c3ccc(C)cc3)c(=S)[nH]c2=O)CC1	-1	1	37*	-3
CCCC(=O)Nc1ccc2oc(-c3ccncc3)nc2c1	-14	-1	19	17
CC1=CC(c2ccc(Cl)cc2)n2ncnc2N1 (centres undefined)	-35	1	6	17
CCC(=O)Nc1cccc(-c2cnc3ccccc3n2)c1	-3	-1	31*	-1
COc1ccc(N2C(=O)c3ccccc3NC(=O)C2C(=O)NCc2ccco2)cc1 (centres undefined)	8	x	x	x
